A short description of assay [1]: antimalarial activity against Dd2 strain (AID 2302;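 active = growth inhibition above 50% at the single 2 µM test dose, taken to imply half-maximal potency below 2 µM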;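 note: 0% = DMSO untreated growth and 100% = chloroquine plus artemisinin killed control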). The note with it: P. falciparum Dd2 in RBCs, LDH growth readout, 72 h; at 2 µM; hits give high values.
The nature of assay [2]: human hepatoma cell viability loss – ATP luminescence, cytotoxicity control for P. falciparum antimalarial project, primary screen (AID 2303;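 active = inhibition above 50%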;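 note: 0% = DMSO wells and 100% = digitonin-killed cells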). The conditions noted are these: HepG2 viability, 24-48 h, at 10 µM, hits give high values.
In assay [3] the target is L-lactate dehydrogenase (Plasmodium falciparum (isolate CDC / Honduras)) (UniProt Q27743). Briefly: PfLDH activity inhibition – cell lysate, 3D7 strain, counter-screen for P. falciparum growth inhibition project (AID 2304).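 Note: 0% = vehicle and 100% = reference inhibitor.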 The note with it: P. falciparum 3D7 crude extract, LDH APAD/NBT absorbance; at 2 µM; hits give high values.
Chain of L-lactate dehydrogenase (Plasmodium falciparum (isolate CDC / Honduras)) (Q27743 whole entry, looked up): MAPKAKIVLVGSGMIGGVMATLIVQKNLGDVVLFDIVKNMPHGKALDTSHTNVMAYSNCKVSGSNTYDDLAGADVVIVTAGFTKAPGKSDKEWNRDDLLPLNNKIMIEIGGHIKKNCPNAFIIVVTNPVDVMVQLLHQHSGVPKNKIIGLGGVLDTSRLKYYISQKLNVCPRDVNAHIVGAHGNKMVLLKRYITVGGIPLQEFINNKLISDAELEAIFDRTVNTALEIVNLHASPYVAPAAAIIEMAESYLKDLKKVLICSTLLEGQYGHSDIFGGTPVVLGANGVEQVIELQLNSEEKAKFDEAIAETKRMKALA
Assay [4] can be described thus: inhibition of 3D7 malaria parasite growth – strain 3D7 (AID 2306).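 Note: 0% = DMSO wells and 100% = chloroquine plus artemisinin control wells.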 The conditions noted are these: P. falciparum 3D7 erythrocytic growth, LDH absorbance, 72 h; at 2 µM; hits give high values.
Assay [5] has as its target Calcium-dependent protein kinase 1 (Plasmodium falciparum (isolate 3D7)) (UniProt P62344). The experiment in a line: PfCDPK1 kinase inhibitors, biochemical, TCAMS library (AID 1159585; cut-off not given, nearly all actives have IC50 up to about 0.98 µM;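 note: inhibitors leave more ATP so luminescence rises with inhibition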). The note with it: recombinant PfCDPK1, Kinase-Glo ATP depletion luminescence. Background: Kinase-Glo reads ATP consumption through a luciferase reaction.
Assay [6] has as its target Plasmodium falciparum protein kinase 6 (PK6, PF3D7_1337100) (UniProt Q8IDW1). The experiment in a line: PfPK6 kinase inhibitors, biochemical, TCAMS library (AID 1159586). The conditions noted are these: recombinant PfPK6, Kinase-Glo ATP depletion luminescence.
The target in assay [7] is Protein kinase 7 (PK7), Plasmodium falciparum 3D7 (PF3D7_0213400) (UniProt Q7YTF7). The experiment in a line: inhibition of Plasmodium PK7 catalytic activity – biochemical, TCAMS antimalarial set, Kinase-Glo luminescence (AID 1159587). The note with it: recombinant PfPK7, Kinase-Glo ATP depletion luminescence.
Chain of Protein kinase 7 (PK7), Plasmodium falciparum 3D7 (PF3D7_0213400) (Q7YTF7 1-343): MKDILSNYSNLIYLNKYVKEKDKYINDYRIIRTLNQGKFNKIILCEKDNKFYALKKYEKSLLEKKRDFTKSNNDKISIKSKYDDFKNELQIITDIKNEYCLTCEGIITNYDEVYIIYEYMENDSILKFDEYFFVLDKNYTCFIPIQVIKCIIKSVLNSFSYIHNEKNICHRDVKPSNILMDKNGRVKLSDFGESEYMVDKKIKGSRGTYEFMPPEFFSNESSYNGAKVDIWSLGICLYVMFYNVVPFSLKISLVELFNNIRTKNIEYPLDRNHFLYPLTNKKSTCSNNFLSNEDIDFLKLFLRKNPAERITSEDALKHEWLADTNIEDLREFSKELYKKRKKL
For assay [8], the target named is Calcium-dependent protein kinase 4 (Plasmodium falciparum (isolate 3D7)) (UniProt Q8IBS5). Briefly: PfCDPK4 kinase inhibitors, biochemical, TCAMS library (AID 1159588; cut-off not given, nearly all actives have IC50 up to about 0.91 µM). The conditions noted are these: recombinant PfCDPK4, Kinase-Glo ATP depletion luminescence.
Chain of Calcium-dependent protein kinase 4 (Plasmodium falciparum (isolate 3D7)) (Q8IBS5 whole entry, looked up): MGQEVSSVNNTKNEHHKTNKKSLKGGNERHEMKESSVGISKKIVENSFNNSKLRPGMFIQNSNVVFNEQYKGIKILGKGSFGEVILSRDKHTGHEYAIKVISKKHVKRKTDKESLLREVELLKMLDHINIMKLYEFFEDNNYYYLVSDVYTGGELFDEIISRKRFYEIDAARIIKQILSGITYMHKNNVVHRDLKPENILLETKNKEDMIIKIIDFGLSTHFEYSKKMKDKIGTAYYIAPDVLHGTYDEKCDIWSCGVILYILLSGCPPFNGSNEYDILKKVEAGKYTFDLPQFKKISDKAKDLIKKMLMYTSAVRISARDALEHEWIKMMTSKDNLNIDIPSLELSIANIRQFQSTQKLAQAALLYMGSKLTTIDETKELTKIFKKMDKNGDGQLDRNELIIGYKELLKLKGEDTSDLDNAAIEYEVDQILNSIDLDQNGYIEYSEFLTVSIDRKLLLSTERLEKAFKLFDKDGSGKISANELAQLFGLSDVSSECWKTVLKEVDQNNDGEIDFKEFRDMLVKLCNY

Unmarked numbers belong to inactive results. For some of these results: Results with a measured potency or affinity are listed apart. Activity calls are given as the source filed them. Unless noted, the rule behind the calls is not given here.

Chain of Plasmodium falciparum protein kinase 6 (PK6, PF3D7_1337100) (Q8IDW1 1-305): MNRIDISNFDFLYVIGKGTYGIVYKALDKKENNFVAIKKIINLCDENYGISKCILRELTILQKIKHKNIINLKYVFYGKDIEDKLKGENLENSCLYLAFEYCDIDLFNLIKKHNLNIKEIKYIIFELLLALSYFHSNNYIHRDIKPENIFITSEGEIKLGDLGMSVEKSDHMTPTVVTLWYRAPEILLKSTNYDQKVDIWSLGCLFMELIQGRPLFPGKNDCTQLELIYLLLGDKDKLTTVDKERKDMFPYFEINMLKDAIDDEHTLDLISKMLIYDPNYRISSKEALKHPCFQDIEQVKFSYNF
Chain of Calcium-dependent protein kinase 1 (Plasmodium falciparum (isolate 3D7)) (P62344 whole entry, looked up): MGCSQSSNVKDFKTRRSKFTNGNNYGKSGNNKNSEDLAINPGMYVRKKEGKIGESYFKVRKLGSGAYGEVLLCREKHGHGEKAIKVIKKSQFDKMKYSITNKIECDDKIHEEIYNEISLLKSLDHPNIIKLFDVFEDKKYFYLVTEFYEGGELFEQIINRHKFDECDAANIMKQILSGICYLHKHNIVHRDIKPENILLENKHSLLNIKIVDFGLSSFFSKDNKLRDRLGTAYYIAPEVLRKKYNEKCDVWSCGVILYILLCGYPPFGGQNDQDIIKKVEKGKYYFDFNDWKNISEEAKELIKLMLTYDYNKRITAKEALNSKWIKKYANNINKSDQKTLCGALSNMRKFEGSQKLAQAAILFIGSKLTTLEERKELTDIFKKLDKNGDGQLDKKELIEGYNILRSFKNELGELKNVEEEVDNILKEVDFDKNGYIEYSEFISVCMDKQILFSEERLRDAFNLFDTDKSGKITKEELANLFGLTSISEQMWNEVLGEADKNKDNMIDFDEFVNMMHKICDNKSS

Consider `CN(C)CCN(C)C(=O)c1cc(-c2ccncc2)c(-c2ccc(Cl)c(O)c2)o1`, for which the growth inhibition in assay [1] is 34%; in assay [4], 97% (active). Moreover, the figures for the inhibition in assay [2] and in assay [3] were -11% and 0%, respectively. Besides, the outcome in assay [5], in assay [6], in assay [7] and in assay [8] was inactive.
For the compound `COc1ccc2c(c1)CCN(CCN1CCC(CNC(=O)c3ccc(-c4ccc(C#N)cc4)cc3)CC1)C2`, the growth inhibition was 51% (active) in assay [1] and 100% (active) in assay [4]. For the same compound, the figures for the inhibition in assay [2] and in assay [3] were 40% and 2%, respectively. In addition, the result in assay [5], in assay [6], in assay [7] and in assay [8] was inactive.
In the case of `Cc1cccc2[nH]c(-c3cccc(-c4ccc(CN5CCC(C(N)=O)CC5)cc4)c3)nc12`, the growth inhibition in assay [1] was 9%; in assay [4], 89% (active). Also, the inhibition in assay [2] was -1%; in assay [3], 4%. Also, the outcome in assay [5], in assay [6], in assay [7] and in assay [8] was inactive.
For `CN(C)CCCn1cncc1-c1ccc2ncnc(Nc3ccc4c(cnn4Cc4ccccc4)c3)c2c1`, the growth inhibition in assay [1] was 77% (active); in assay [4], 101% (active). Besides, the inhibition in assay [2] was 17%; in assay [3], -2%. For the same compound, the result in assay [5], in assay [6], in assay [7] and in assay [8] was inactive.
Turning to `Cc1nc(C)c(CC(=O)Nc2ccc(-c3cccc(-c4nc5c(C)cccc5[nH]4)c3)cc2)s1`, the growth inhibition is 38% in assay [1] and 101% (active) in assay [4]. Also, the inhibition was 41% in assay [2] and -1% in assay [3]. In addition, the outcome in assay [5], in assay [6], in assay [7] and in assay [8] was inactive.
For `CN1CCCC(CN2CCN(Cc3ccc(-c4cccc(-c5nc6ccccc6[nH]5)c4)cc3)CC2)C1` (stereo not given), the growth inhibition in assay [1] was 100% (active); in assay [4], 101% (active). Besides, the inhibition in assay [2] was 57% (active); in assay [3] it was -3%. Besides, the outcome in assay [5], in assay [6], in assay [7] and in assay [8] was inactive.
Regarding `COc1ccc2ncc(F)c(CCN3CCC(NCc4ccc5c(c4)CCO5)CC3)c2n1`, the growth inhibition in assay [1] is 30%; in assay [4], 100% (active). For the same compound, the results for the inhibition in assay [2] and in assay [3] were 20% and 3%, respectively. Moreover, the outcome in assay [5], in assay [6], in assay [7] and in assay [8] was inactive.
With `Cc1cc2nc(-c3ccc(OCC(=O)NCc4cccc(C(F)(F)F)c4)cc3)[nH]c2cc1C`, the growth inhibition in assay [1] was 1%; in assay [4], 94% (active). The values for the inhibition in assay [2] and in assay [3] were 4% and -4%, respectively. In addition, the outcome in assay [5], in assay [6], in assay [7] and in assay [8] was inactive.
Take `C=CCNC(=O)C(C)c1ccc2cc(OC)ccc2c1` (stereo not given): the growth inhibition in assay [1] was 90% (active); in assay [4], 92% (active). For the same compound, the inhibition is 4% in assay [2] and 1% in assay [3]. Besides, the result in assay [5], in assay [6], in assay [7] and in assay [8] was inactive.
`Cc1cccc2[nH]c(-c3ccc(-c4cccc(NC(=O)CCc5cnc[nH]5)c4)cc3)nc12`: the growth inhibition was 14% in assay [1] and 101% (active) in assay [4]. Besides, the inhibition in assay [2] was 13%; in assay [3] it was 4%. Moreover, the outcome in assay [5], in assay [6], in assay [7] and in assay [8] was inactive.
Consider `c1cc2nc(CCCc3nc4ccc(C5=N[C@H]6CCCC[C@H]6N5)cc4[nH]3)[nH]c2cc1C1=N[C@@H]2CCCC[C@@H]2N1`, for which the values for the growth inhibition in assay [1] and in assay [4] were 84% (active) and 85% (active), respectively. Also, the inhibition in assay [2] was 10%; in assay [3], -2%. Also, the result in assay [5], in assay [6], in assay [7] and in assay [8] was inactive.
In the case of `Cc1c2ccncc2c(C)c2c1[nH]c1cc(Cc3ccccc3)c(O)cc12`, the growth inhibition in assay [1] was 99% (active); in assay [4] it was 100% (active). Moreover, the inhibition in assay [2] is 99% (active); in assay [3], -4%. Moreover, the outcome in assay [5], in assay [6], in assay [7] and in assay [8] was inactive.
Take `COc1cccc(C(=O)NCCOc2ccccc2)c1Oc1ccccc1`: the growth inhibition in assay [1] and in assay [4] was 98% (active) in each case. The inhibition is 14% in assay [2] and -4% in assay [3]. The outcome in assay [5], in assay [6], in assay [7] and in assay [8] was inactive.
Consider `CCOC(=O)c1ccc(NC(=O)N[C@@H](Cc2ccccc2)C(=O)NC2CCN(Cc3ccc(O)cc3)C2)cc1` (stereo not given in full), for which the growth inhibition in assay [1] was 2%; in assay [4] it was 95% (active). Besides, the results for the inhibition in assay [2] and in assay [3] were 7% and -6%, respectively. In addition, the result in assay [5], in assay [6], in assay [7] and in assay [8] was inactive.
With `CN(C)c1ccc2nc(N)nc(N)c2c1Cl`, the growth inhibition in assay [1] was -1%; in assay [4] it was 98% (active). Further, the inhibition was 68% (active) in assay [2] and 2% in assay [3]. Moreover, the result in assay [5], in assay [6], in assay [7] and in assay [8] was inactive.
In the case of `COc1ccc2ncc(Cl)c([C@H](O)CN3CCC(NCc4cc5c(cn4)OCCO5)CC3)c2c1`, the growth inhibition in assay [1] and in assay [4] was 100% (active) throughout. For the same compound, the inhibition in assay [2] was 10%; in assay [3], 1%. Also, the outcome in assay [5], in assay [6], in assay [7] and in assay [8] was inactive.
As to `CCc1cn2c3c(cc(C(=O)N[C@@H](Cc4ccccc4)[C@H](O)CNCc4ccccc4C)cc13)N(C)S(=O)(=O)CC2`, the growth inhibition in assay [1] and in assay [4] was 98% (active) each time. For the same compound, the inhibition was 3% in assay [2] and 5% in assay [3]. Also, the result in assay [5], in assay [6], in assay [7] and in assay [8] was inactive.
Turning to `COc1ccc2c(NN=Cc3ccccc3F)ccnc2c1`, the growth inhibition is 99% (active) in assay [1] and 98% (active) in assay [4]. Besides, the inhibition in assay [2] is 15%; in assay [3] it was 0%. Also, the result in assay [5], in assay [6], in assay [7] and in assay [8] was inactive.
In the case of `CC(C)CC(C)NC(=O)C1Cc2c([nH]c3cc(Cl)ccc23)C2(CCN(CCc3ccccc3)CC2)N1` (stereo not given), the growth inhibition in assay [1] is 65% (active); in assay [4], 95% (active). Besides, the inhibition in assay [2] was 15%; in assay [3], -1%. For the same compound, the result in assay [5], in assay [6], in assay [7] and in assay [8] was inactive.
Consider `CCCCN1CCCC[C@H]1[C@@H](O)c1ccnc2ccc(OCC)cc12`, for which the growth inhibition in assay [1] is 88% (active); in assay [4], 100% (active). Besides, the figures for the inhibition in assay [2] and in assay [3] were 6% and -2%, respectively. Besides, the outcome in assay [5], in assay [6], in assay [7] and in assay [8] was inactive.

For orientation: inhibition means the drop in the measured response relative to a control, in per cent.

The record behind these values is PubChem BioAssay.
